# Screening data as filed in PubChem BioAssay.
# VDR inh = vitamin D3 receptor (human) inhibition; P11473; VDR-SRC2-3 peptide fluorescence polarization, 2 h; Potency, µM, hits mostly inhibitors; 400,000 compounds, 0.93% hits; AID 504847
#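 Fluorescence polarization assay of small-molecule disruption of VDR binding to coregulator peptide SRC2-3. Compounds and controls pin-transferred, then read after 2 h incubation at ambient room temperature.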
# PLK1 PBD inh = blocks phosphopeptide binding to human PLK1 polo-box domain; P53350; Plk1 PBD binding of FITC phosphopeptide, fluorescence polarization; Potency, µM, usual class: inhibitors; 360,000 compounds, 2.8% hits; AID 720504; note: series mostly up to about 57 µM; nearly all actives have a fitted effect of over 65% in size
# GCN5L2 inh = GCN5L2 (KAT2A) acetyltransferase inhibition. GCN5L2 HAT assay, ThioGlo1 CoA-SH fluorescence. 390,000 compounds, 0.21% hits. Potency, µM (doses to about 58.9 µM), actives largely listed as inhibitors. Q92830
#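 GCN5L2 (20 nM) in 50mM HEPES pH 7.5, 0.1mM EDTA, 0.01% Tween-20 preincubated 15 min with compounds at room temperature. Reaction started with H3(1-25) 75uM, acetyl-CoA 70uM, ThioGlo1 50uM; CoA-thiol fluorescence (Ex340/Em540) read at 0 and 20 min.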
# ALOX12 inh = inhibitors of human 12S-lipoxygenase ALOX12; Potency, µM (top dose mostly 108 µM), usual class: inhibitors; AID 1671190; purified 12hLO, xylenol orange hydroperoxide absorbance; 580,000 compounds, 1.1% hits; P18054
#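 Hydroperoxide product was detected by ferrous iron/xylenol orange as the 573 to 405 nm absorbance ratio. Arachidonic acid at 40 uM (final) was turned over for 30 min at room temperature by 150 nM human 12hLO, pH 7.0 Hepes buffer, after 15 min compound preincubation.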
# USP1-UAF1 confirm = USP1-UAF1 deubiquitinase inhibition validated; Potency, µM (series often up to 56.8 µM), most hits filed as inhibitors; 50 compounds, 50% hits; shares compounds with VDR inh; Ub-Rhodamine cleavage, fluorescence kinetic read
# VDR inh confirm = inhibits human vitamin D receptor, primary hit validation; shares compounds with VDR inh; VDR-coactivator inhibition assay, qHTS confirmation; Potency, µM, most hits filed as inhibitors; 840 compounds, 89% hits; AID 602199
# VDR FP fluor = VDR (human) coactivator binding inhibition, fluorescein polarization | Potency, µM (doses to about 57.1 µM), actives largely listed as inhibitors | shares compounds with VDR inh | 840 compounds, 48% hits | VDR-coactivator binding, fluorescein fluorescence polarization
# VDR bla reporter = VDR (human) inhibition, cell-based beta-lactamase validation; Potency, µM (top dose mostly 46.1 µM), most hits filed as inhibitors; VDR beta-lactamase reporter cells, FRET ratio; cells co-treated with VDR agonist LG190178; 840 compounds, 23% hits; shares compounds with VDR inh; AID 602202
# VDR cytotox = cell toxicity, VDR inhibitor hit counter-screen | shares compounds with VDR inh | cytotoxicity counter-screen, cell viability, qHTS | Potency, µM (top dose mostly 48.3 µM), most hits filed as cytotoxic | 840 compounds, 18% hits | AID 602204; note: nearly all actives have a fitted effect of over 75% in size
# A number is an active result; - = inactive; ? = inconclusive; . = no result given; [ ] = another dose, or the depositor's remark. In the library only some 3% were active in any assay of this set; here they are far more common. Calls come from the whole dose curve; as a rule, active = well fitted curve in the direction sought with a large enough effect; inconclusive = small, poorly fitted or top-dose-only effect, or another doubt; inactive = no such curve, though single readings can be large; an effect the other way counts as inactive or inconclusive.
SMILES,VDR inh,PLK1 PBD inh,GCN5L2 inh,ALOX12 inh,VDR inh confirm,VDR FP fluor,VDR bla reporter,VDR cytotox,others
CCOC(=O)/C(C#N)=C1\C(=O)N(Cc2ccccc2)c2ccccc21,28.2µM,3.36µM,-,?,6.7,?,-,-,
CCOc1ccc(/C=C/C(=O)c2c(O)c3ccccc3oc2=O)cc1,8.91µM,-,-,-,8.44,-,-,?,
Cc1ccc(/C=C2/SC(=O)NC2=S)o1,35.5µM,18.9µM,?,.,23.8,22.4µM,-,-,
O=C1NC(=O)/C(=C/c2ccc(-c3ccc(F)cc3O)o2)S1,12.6µM,.,?,.,.,.,.,.,USP1-UAF1 confirm=52.7µM
CCN(CC)C(CNC(=O)Nc1ccc(C(=O)N2CCCCCC2)cc1)c1ccsc1 (stereo not given),.,.,.,-,.,.,.,.,
CCOc1c(Cl)cc(CNc2ccc(S(N)(=O)=O)cc2)cc1OC,-,-,-,-,.,.,.,.,
CC(=C\c1ccccc1)/C=C1/SC(=S)N(CCC(=O)Nc2ccccn2)C1=O,.,.,-,.,.,.,.,.,
COc1ccc(SCC(Cc2ccccc2)N2CCN(CC(C)C)CCC2=O)cc1 (stereo not given),?,.,.,.,7.94,?,-,-,
N[C@@H](Cc1cc(-c2ccc(Cl)cc2Cl)cc(CP(=O)(O)O)c1O)C(=O)O,44.7µM,.,?,-,.,.,.,.,USP1-UAF1 confirm=41.8µM
CCOC(=O)c1c2c(n(-c3ccc(OC)cc3)c1C)C(=O)C(=O)c1ccccc1-2,17.8µM,?,.,.,11.9,11.2µM,5.8µM,6.31µM,
O=C1ON=C(c2ccccc2)/C1=C/c1ccc(OS(=O)(=O)c2ccccc2)cc1,?,5.97µM,?,17.8µM,3.55,3.16µM,-,-,
Brc1cccc(/C=N/Nc2cccc3cccnc23)c1,.,.,.,-,.,.,.,.,
O=C(Nc1cc(S(=O)(=O)N2CCOCC2)ccc1N1CCCCC1)c1cc(-c2ccccn2)nc2ccccc12,44.7µM,4.23µM,-,?,23.8,8.91µM,-,-,
CC(C)(C)c1cc(=O)n(-c2ccccc2)[nH]1,10µM,-,-,-,8.91,8.91µM,-,-,
O=C(CN1CCN(c2ccccc2O)CC1)Nc1nc(-c2ccc(F)c(F)c2)cs1,.,.,.,-,.,.,.,.,
CCOC(=O)c1c(NC(=O)CSc2nnnn2-c2ccc(OC)cc2)sc(C)c1C,17.8µM,2.12µM,?,?,?,?,-,-,
CCOC(=O)N1C(=O)[C@@](CC)(c2ccccc2)N1C(=O)OCC,79.4µM,13.4µM,-,-,21.2,-,-,?,
COC(=O)c1sc(=S)n(-c2cc(F)ccc2F)c1N,79.4µM,13.4µM,-,?,18.9,?,-,-,
COc1ccc(NC(=O)/C(Cl)=C(/Cl)S(=O)Cc2ccc(Cl)cc2)cn1 (stereo not given),11.2µM,1.34µM,-,?,4.23,2.82µM,1.84µM,11.2µM,
CC(=O)NC1=CC(=O)c2nonc2C1=O,56.2µM,.,.,.,2.51,2.51µM,2.91µM,3.77µM,
c1ccc(-c2nnc3sc(-c4csc5c4CCCC5)nn23)cc1,?,10.6µM,?,?,14.1,10µM,?,?,
CCCCN(CCCC)c1cc(F)nc(N)n1,.,.,.,-,.,.,.,.,
COc1ccc(OC)c(-n2c(-c3ccccc3)n[nH]c2=S)c1,-,-,-,?,.,.,.,.,
CC(NC(=O)c1ccc[n+]([O-])c1)c1ccc2ccccc2c1 (stereo not given),.,.,.,-,.,.,.,.,
CCOc1ccc(/C=C/C(=O)c2c(O)cc(C)oc2=O)cc1,?,-,-,?,15.8,25.1µM,?,11.9µM,
SMILES,VDR inh,PLK1 PBD inh,GCN5L2 inh,ALOX12 inh,VDR inh confirm,VDR FP fluor,VDR bla reporter,VDR cytotox,others
CC(=O)Nc1ccc(C2=NNC(=Nc3cccc(S(=O)(=O)N(C)C)c3)SC2)cc1,?,18.9µM,-,.,12.6,12.6µM,?,?,
CCOC(=O)c1c(C)nn(-c2ccc(NC(=O)/C=C/C(=O)O)cc2)c1C,-,-,-,?,.,.,.,.,
Fc1cccc(Cl)c1CNc1ccc(N2CCCC2)cc1,50.1µM,21.2µM,-,31.6µM,11.9,12.6µM,-,?,
Cc1ccc(C(=O)CC(NCCO)C(=O)O)cc1 (stereo not given),.,.,.,-,.,.,.,.,
CC(C)(C)OC(=O)N(CCc1ccccc1)Cc1ccc(OCc2cccc(NC(=O)C3CC3)c2)cc1,-,-,.,?,.,.,.,.,
O=C(O)CSc1cc(NS(=O)(=O)c2cccc([N+](=O)[O-])c2)c2ccccc2c1O,?,1.5µM,-,?,5.01,2.51µM,?,?,
COC(=O)c1cc(Cc2ccc(N)c(C(=O)OC)c2)ccc1N,-,-,-,-,.,.,.,.,
Cc1cc(O)c(C(=O)/C=C/c2ccc(C(C)C)cc2)c(=O)o1,?,-,-,?,6.31,?,?,-,
COc1ccc(C(=O)/C=C/C(=O)N(CC(=O)NC2CCCCC2)Cc2ccccc2)c(O)c1,28.2µM,5.32µM,-,-,11.9,?,13µM,?,
O=[N+]([O-])c1ccc2c(c1)S(=O)(=O)C=C2,12.6µM,.,?,?,22.4,?,3.66µM,5.97µM,
CCOC(=O)c1sc(=S)n(-c2cc(OC)ccc2OC)c1N,20µM,2.67µM,-,?,26.7,3.55µM,-,-,
C=CCN1CC2(CCC1=O)CCN(c1nccc(C(F)(F)F)n1)CC2,.,.,.,-,.,.,.,.,
COc1ccc(/C=C2\SC(=O)NC2=S)cc1OC,10µM,26.7µM,-,39.8µM,2.99,-,-,-,
CS(=O)(=O)c1ccc(S(=O)CC(=O)Oc2ccc(Cl)cc2)c([N+](=O)[O-])c1 (stereo not given),3.55µM,2.99µM,-,.,2.51,1.58µM,18.4µM,?,
COc1cc(/C=C2\C(=N)N3N=C(S(C)(=O)=O)SC3=NC2=O)ccc1OS(=O)(=O)c1ccccc1,.,.,-,.,.,.,.,.,
Cc1ccc(C(=O)OCc2ccc(C#N)cc2)cc1C,.,.,.,-,.,.,.,.,
CCOc1cc(/C=C2\N=C(C)OC2=O)cc(Br)c1OCC(=O)OC,20µM,?,-,-,10.6,?,-,-,
CC(C)N1C(=O)C2(CCCC2)C1C(=O)NCCN1CCCCC1 (stereo not given),.,.,.,-,.,.,.,.,
Cc1ccc2nc(SCC(=O)NCc3ccco3)c(C)cc2c1,-,-,-,-,.,.,.,.,
O=C1NC(Cc2ccccc2)C(=O)N1Cc1ccccc1 (stereo not given),-,-,.,-,.,.,.,.,
O=[N+]([O-])c1ccc(C2=Nn3c(Cn4nnc5ccccc54)nnc3SC2)cc1,?,5.32µM,-,-,?,8.91µM,-,?,
O=C(O)Cn1c(O)c(C2=c3ccccc3=NC2=O)sc1=O,10µM,-,-,?,13.4,?,-,-,
O=C1NN(c2ccccc2)C(=O)/C1=C/c1ccc(Sc2ccc(Cl)cc2)o1,79.4µM,2.99µM,.,15.8µM,?,?,-,.,
